Data as given in PubChem BioAssay (NCATS).
Results filed as inconclusive are left out. A call without a number means that no potency is given here. Activity calls are given as the source filed them. Unless noted, calls come from the whole dose curve. Square brackets hold non-standard residues; d marks the D form. Peptide text beside a SMILES is read from it. ξ: configuration not given here. d(hArg(Et2)) = CCN=C(NCC)NCCCC[C@@H](N)C(=O)O; hArg(Et2) = CCN=C(NCC)NCCCC[C@H](N)C(=O)O; Phe(4-Cl) = N[C@@H](Cc1ccc(Cl)cc1)C(=O)O; ξ2Nal = NC(Cc1ccc2ccccc2c1)C(=O)O; 3Pal = N[C@@H](Cc1cccnc1)C(=O)O; ξP = O=C(O)C1CCCN1

Tests used:
[1] = Primary qHTS for inhibitors of SARS-S pseudo-typed particle cell entry (AID 1479145); settings: outcome: dose series up to 57.1 µM unless noted; note: nearly all actives have a fitted effect of over 45% in size
[2] = Primary qHTS for Huh7 cytotoxicity: counterscreen for inhibitors of MERS-S pseudotyped particle cell entry (AID 1479147); settings: outcome: dose series up to 57.1 µM unless noted
[3] = Primary qHTS for inhibitors of MERS-S pseudo-typed particle cell entry (AID 1479149); settings: outcome: dose series up to 57.1 µM unless noted; note: nearly all actives have a fitted effect of over 60% in size
[4] = Primary qHTS for Vero E6 cytotoxicity: counterscreen for inhibitors of SARS-S pseudo-typed particle cell entry (AID 1479150); settings: outcome: dose series up to 57.1 µM unless noted
[5] = Cytotoxicity counterscreen for inhibitors of SARS-CoV-2 cell entry (AID 1645845); settings: outcome: dose series up to 57.1 µM unless noted; note: nearly all actives have a fitted effect of over 50% in size
In short: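 48 h compound treatment (after 1 h preincubation), HEK293-ACE2 cells, 37 C/5% CO2; ATP luminescence endpoint; normalized to cell wells and media blanks.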

[6] = Confirmatory qHTS to identify inhibitors of SARS-CoV-2 cell entry (AID 1645844); note: potency is the fitted concentration of half-maximal effect; nearly all actives have a fitted effect of over 45% in size
In short: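 Luminescence from a luciferase reporter, read 48 hr after pseudotyped-particle addition, gives entry signal, normalised to spike-bearing PP wells and bald PP lacking fusion protein wells. Cells are Expi293F stably expressing human ACE2, compound-pretreated 1 hr.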

[7] = target: Phospholipid hydroperoxide glutathione peroxidase GPX4 (Homo sapiens) (UniProt P36969); test: Primary qHTS Assay for Inhibitors of Recombinant Selenoprotein Glutathione Peroxidase 4 (GPX4) (AID 1845192; active = well fitted inhibition curve with a large enough effect; note: series mostly up to about 50 µM; nearly all actives have a fitted effect of over 65% in size)
Sequence of Phospholipid hydroperoxide glutathione peroxidase GPX4 (Homo sapiens) (P36969 whole entry, looked up): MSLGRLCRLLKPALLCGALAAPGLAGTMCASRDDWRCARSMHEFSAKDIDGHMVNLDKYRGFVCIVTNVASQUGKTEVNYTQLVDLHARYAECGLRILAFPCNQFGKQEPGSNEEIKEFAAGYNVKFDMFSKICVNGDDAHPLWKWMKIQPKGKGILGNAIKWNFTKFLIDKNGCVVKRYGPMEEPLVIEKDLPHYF
In short: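 NADPH consumption, followed by fluorescence at 340/450 nm between 0 and 15 min, reports GPX4 activity via coupled glutathione reductase (100 nM). Enzyme 200 nM was pre-exposed to compound 30 min; 0.5 mM cumene hydroperoxide and 1 mM GSH served as substrates.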

CCCCCCCCCCCCCCCC(=O)OC1CCCn2c1nc(C)c(CCN1CCC(c3noc4cc(F)ccc34)CC1)c2=O (stereo unspecified)
Potency [1]: inactive
Potency [2]: inactive
Potency [3]: inactive
Potency [4]: inactive
Potency [5]: inactive

CC(C)[C@H](N)C(=O)O
Potency [1]: inactive
Potency [2]: inactive
Potency [3]: inactive
Potency [4]: inactive

CCCCC(CC)COC(=O)CC(C(=O)OCC(CC)CCCC)S(=O)(=O)O (stereo unspecified)
Potency [1]: inactive
Potency [2]: inactive
Potency [3]: inactive
Potency [4]: inactive
Potency [5]: inactive

CC[C@H]1OC(=O)C[C@@H](O)[C@H](C)[C@@H](OC2OC(C)C(O)C(N(C)C)C2O)[C@@H](CCN2CCCCC2)C[C@@H](C)C(=O)/C=C/C(C)=C/[C@@H]1CN1CCCCC1 (stereo partly specified)
Potency [1]: inactive
Potency [2]: inactive
Potency [3]: inactive
Potency [4]: inactive
Potency [5]: inactive

CN(C)CC(c1ccc(O)cc1)C1(O)CCCCC1 (stereo unspecified)
Potency [1]: inactive
Potency [2]: inactive
Potency [3]: inactive
Potency [4]: inactive
Potency [5]: inactive

NC(=O)[C@@H]1CC[C@@H]2CN1C(=O)N2OS(=O)(=O)O
Potency [1]: inactive
Potency [2]: inactive
Potency [3]: inactive
Potency [4]: inactive
Potency [5]: inactive

C[N+](C)(C)C1CCC(CC2CCC([N+](C)(C)C)CC2)CC1 (stereo unspecified)
Potency [1]: inactive
Potency [2]: inactive
Potency [3]: inactive
Potency [4]: inactive

C=C/C=C\CC1=C(C)[C@@H](OC(=O)[C@H]2[C@H](C=C(C)C)C2(C)C)CC1=O
Potency [1]: inactive
Potency [2]: inactive
Potency [3]: inactive
Potency [4]: inactive

CC12C=CC(=O)NC1CCC1C2CCC2(C)C(C(=O)Nc3cc(C(F)(F)F)ccc3C(F)(F)F)CCC12 (stereo unspecified)
Potency [1]: inactive
Potency [2]: inactive
Potency [3]: inactive
Potency [4]: inactive

C[N+](C)(C)CCOP(=O)([O-])OP(=O)(O)OC[C@H]1OC(n2ccc(N)nc2=O)[C@H](O)[C@@H]1O (stereo partly specified)
outcome [1]: inactive [at 0.573 µM]
outcome [2]: inactive [at 0.573 µM]
outcome [3]: inactive [at 0.573 µM]
outcome [4]: inactive [at 0.573 µM]

COCC(=O)Nc1cc(Sc2ccccc2)ccc1N=C(NC(=O)OC)NC(=O)OC
Potency [1]: inactive
Potency [2]: inactive
Potency [3]: inactive
Potency [4]: inactive

CCNC(=NCCCC[C@H](NC(=O)[C@H](CC(C)C)NC(=O)[C@@H](CCCCN=C(NCC)NCC)NC(=O)[C@@H](Cc1ccc(O)cc1)NC(=O)[C@@H](CO)NC(=O)[C@H](Cc1cccnc1)NC(=O)[C@H](Cc1ccc(Cl)cc1)NC(=O)C(Cc1ccc2ccccc2c1)NC(C)=O)C(=O)N1CCCC1C(=O)N[C@H](C)C(N)=O)NCC (stereo partly specified) (Ac-[ξ2Nal][Phe(4-Cl)][3Pal][dS][dY][d(hArg(Et2))]L[hArg(Et2)][ξP][dA]-NH2)
Potency [1]: inactive
Potency [2]: inactive
Potency [3]: inactive
Potency [4]: inactive
Potency [6]: 1.21 µM (active)

CC(=O)c1cc2cccc(OCC(O)CNC(C)C)c2o1 (stereo unspecified)
Potency [1]: inactive
Potency [2]: inactive
Potency [3]: inactive
Potency [4]: inactive
Potency [5]: inactive

O1[As]2O[As]1O2
Potency [1]: inactive
Potency [2]: inactive
Potency [3]: inactive
Potency [4]: inactive
Potency [6]: 19.2 µM (active)
Potency [5]: inactive
Potency [7]: inactive

Cc1cc(Nc2ncc(Cl)c(Nc3ccccc3S(=O)(=O)C(C)C)n2)c(OC(C)C)cc1C1CCNCC1
Potency [1]: inactive
Potency [2]: inactive
Potency [3]: inactive
Potency [4]: inactive
Potency [5]: inactive

CCOC(=O)[C@H](C)C[C@@H](Cc1ccc(-c2ccccc2)cc1)NC(=O)CCC(=O)O
Potency [1]: inactive
Potency [2]: inactive
Potency [3]: inactive
Potency [4]: inactive
Potency [5]: inactive

CN(C)CC(=O)O
Potency [1]: inactive
Potency [2]: inactive
Potency [3]: inactive
Potency [4]: inactive
Potency [5]: inactive

CC(C)(C)c1ccc2c(S(=O)(=O)O)c(C(C)(C)C)ccc2c1
Potency [1]: inactive
Potency [2]: inactive
Potency [3]: inactive
Potency [4]: inactive
Potency [5]: inactive

[2H]C([2H])([2H])C(CCC[C@@H](C)[C@H]1CC[C@H]2/C(=C/C=C3\C[C@@H](O)C[C@H](O)C3=C)CCC[C@]12C)C([2H])([2H])[2H]
Potency [1]: inactive
Potency [2]: inactive
Potency [3]: inactive
Potency [4]: inactive
Potency [5]: inactive

CCCC(=O)Nc1ncnc2c1ncn2C1O[C@@H]2COP(=O)(O)O[C@H]2[C@H]1OC(=O)CCC (stereo partly specified)
Potency [1]: inactive
Potency [2]: inactive
Potency [3]: inactive
Potency [4]: inactive
Potency [5]: inactive

Cc1cc(O)ccc1C(C)(C)C
Potency [1]: inactive
Potency [2]: inactive
Potency [3]: inactive
Potency [4]: inactive
Potency [5]: inactive

COc1ccc(CCNCC(O)COc2cccc(C)c2)cc1OC (stereo unspecified)
Potency [1]: inactive
Potency [2]: inactive
Potency [3]: inactive
Potency [4]: inactive
Potency [5]: inactive

O=C(O)CCSC[C@H]1O[C@@H]2O[C@H]3[C@H](O)[C@@H](O)[C@@H](O[C@H]4[C@H](O)[C@@H](O)[C@@H](O[C@H]5[C@H](O)[C@@H](O)[C@@H](O[C@H]6[C@H](O)[C@@H](O)[C@@H](O[C@H]7[C@H](O)[C@@H](O)[C@@H](O[C@H]8[C@H](O)[C@@H](O)[C@@H](O[C@H]9[C@H](O)[C@@H](O)[C@@H](O[C@H]1[C@H](O)[C@H]2O)O[C@@H]9CSCCC(=O)O)O[C@@H]8CSCCC(=O)O)O[C@@H]7CSCCC(=O)O)O[C@@H]6CSCCC(=O)O)O[C@@H]5CSCCC(=O)O)O[C@@H]4CSCCC(=O)O)O[C@@H]3CSCCC(=O)O
Potency [1]: inactive
Potency [2]: inactive
Potency [3]: inactive
Potency [4]: inactive
Potency [5]: inactive

CN(C)/C(N)=N/C(=N)N
outcome [1]: inactive [setting not given]
outcome [2]: inactive [setting not given]
outcome [3]: inactive [setting not given]
outcome [4]: inactive [setting not given]
outcome [5]: inactive [setting not given]

CC(=O)O[C@]1(C(C)=O)CC[C@H]2[C@@H]3C[C@H](C)C4=CC(=O)C=C[C@]4(C)[C@@]3(F)[C@@H](O)C[C@@]21C
Potency [1]: inactive
Potency [2]: inactive
Potency [3]: inactive
Potency [4]: inactive
Potency [5]: inactive

NC(=O)[C@H]1O[C@@H](O)[C@H](O)[C@@H](O)[C@@H]1O
Potency [1]: inactive
Potency [2]: inactive
Potency [3]: inactive
Potency [4]: inactive
Potency [5]: inactive
